Laboratory results reported in PubChem BioAssay AID1159580 (chemical genetic matrix, 2015).
The campaign covered roughly 5,500 compounds. About 2,000 (36%) were called active. Not shown: some 18% with an inconclusive outcome. Cut-off read from the data, not from the text of the source: active = normalized growth mostly below about 0.91 (no sharp cut-off); inconclusive = no clear call, values can overlap the other calls; inactive = mostly above about 0.92. Some of the results follow.

Experiment: chemical genetic growth profiling, strain panel (AID 1159580);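 note: tested at 20 µM; growth read once vehicle control cultures reached saturation at 30 °C; 1 = growth at the plate median or of vehicle wells; lower values mean less growth of the strain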
Conditions: growth OD

Measured: normalized growth

C=CCc1ccc2c(c1)OCO2
inactive: S. cerevisiae deletion strains, locus YJR043C, strain POL32, hits give low values 1.02 | S. cerevisiae deletion strains, locus YJR066W, strain TOR1, hits give low values 0.928 | S. cerevisiae deletion strains, locus YJR075W, strain HOC1, hits give low values 1.03 | S. cerevisiae deletion strains, locus YKL009W, strain mrt4, hits give low values 0.979 | S. cerevisiae deletion strains, locus YKL068W, hits give low values 0.987 | S. cerevisiae deletion strains, locus YKL085W, strain MDH1 (second series), hits give low values 1.01 | S. cerevisiae deletion strains, locus YKL085W, strain MDH1, hits give low values 1.01 | S. cerevisiae deletion strains, locus YKL160W, strain elf1, hits give low values 0.994 | S. cerevisiae deletion strains, locus YKL190W, strain CNB1, hits give low values 1.01 | S. cerevisiae deletion strains, locus YKR001C, strain vps1, hits give low values 0.965 | S. cerevisiae deletion strains, locus YKR026C, strain gcn3, hits give low values 1.03 | S. cerevisiae deletion strains, locus YKR091W, strain srl3, hits give low values 1.02 | S. cerevisiae deletion strains, locus YLL001W, strain dnm1, hits give low values 1.05 | S. cerevisiae deletion strains, locus YLL026W, hits give low values 1.01 | S. cerevisiae deletion strains, locus YLL041C, strain sdh2, hits give low values 1.02 | S. cerevisiae deletion strains, locus YLR027C, strain aat2, hits give low values 1 | S. cerevisiae deletion strains, locus YLR039C, strain RIC1, hits give low values 0.891 | S. cerevisiae deletion strains, locus YLR058C, strain SHM2, hits give low values 1.01 | S. cerevisiae deletion strains, locus YLR102C, strain apc9, hits give low values 0.993 | S. cerevisiae deletion strains, locus YLR113W, strain HOG1, hits give low values 1.03 | S. cerevisiae deletion strains, locus YLR221C, strain rsa3, hits give low values 1.06 | S. cerevisiae deletion strains, locus YLR258W, strain gsy2, hits give low values 1.02 | S. cerevisiae deletion strains, locus YLR262C, strain YPT6 (second series), hits give low values 1.03 | S. cerevisiae deletion strains, locus YLR262C, strain YPT6, hits give low values 0.909 | S. cerevisiae deletion strains, locus YLR268W, strain sec22, hits give low values 0.987 | S. cerevisiae deletion strains, locus YLR320W, strain mms22, hits give low values 1.04 | S. cerevisiae deletion strains, locus YLR330W, strain CHS5, hits give low values 1 | S. cerevisiae deletion strains, locus YLR342W, strain FKS1 (second series), hits give low values 1.01 | S. cerevisiae deletion strains, locus YLR342W, strain FKS1, hits give low values 1.02 | S. cerevisiae deletion strains, locus YLR357W, strain rsc2, hits give low values 1.13 | S. cerevisiae deletion strains, locus YLR370C, strain arc18, hits give low values 1.04 | S. cerevisiae deletion strains, locus YLR371W, strain rom2, hits give low values 0.984 | S. cerevisiae deletion strains, locus YLR384C, strain iki3, hits give low values 1.03 | S. cerevisiae deletion strains, locus YLR418C, strain cdc73, hits give low values 1.01 | S. cerevisiae deletion strains, locus YML016C, strain PPZ1, hits give low values 1.01 | S. cerevisiae deletion strains, locus YML032C, strain rad52, hits give low values 0.996 | S. cerevisiae deletion strains, locus YML120C, strain ndi1, hits give low values 1.05 | S. cerevisiae deletion strains, locus YML124C, strain tub3, hits give low values 0.995 | S. cerevisiae deletion strains, locus YMR058W, strain fet3, hits give low values 1.04 | S. cerevisiae deletion strains, locus YMR078C, strain ctf18, hits give low values 0.985 | S. cerevisiae deletion strains, locus YMR125W, strain sto1, hits give low values 1.08 | S. cerevisiae deletion strains, locus YMR129W, hits give low values 1.03 | S. cerevisiae deletion strains, locus YMR205C, strain PFK2, hits give low values 1 | S. cerevisiae deletion strains, locus YMR223W, strain ubp8, hits give low values 1 | S. cerevisiae deletion strains, locus YMR231W, strain pep5, hits give low values 1.02 | S. cerevisiae deletion strains, locus YMR263W, strain SAP30, hits give low values 1 | S. cerevisiae deletion strains, locus YMR307W, strain GAS1, hits give low values 0.995 | S. cerevisiae deletion strains, locus YNL067W, strain RPL9B, hits give low values 0.998 | S. cerevisiae deletion strains, locus YNL071W, strain lat1, hits give low values 1.03 | S. cerevisiae deletion strains, locus YNL183C, strain NPR1, hits give low values 0.97 | S. cerevisiae deletion strains, locus YNL209W, strain ssb2, hits give low values 1.02 | S. cerevisiae deletion strains, locus YNL233W, strain BNI4, hits give low values 1 | S. cerevisiae deletion strains, locus YNL248C, strain rpa49, hits give low values 1.04 | S. cerevisiae deletion strains, locus YNL250W, strain rad50, hits give low values 1.01 | S. cerevisiae deletion strains, locus YNL271C, strain bni1, hits give low values 0.978 | S. cerevisiae deletion strains, locus YNL298W, strain CLA4, hits give low values 0.995 | S. cerevisiae deletion strains, locus YNL307C, strain MCK1, hits give low values 0.989 | S. cerevisiae deletion strains, locus YNL322C, strain KRE1 (second series), hits give low values 1.02 | S. cerevisiae deletion strains, locus YNR049C, strain mso1, hits give low values 1.02 | S. cerevisiae deletion strains, locus YNR052C, strain pop2, hits give low values 0.997 | S. cerevisiae deletion strains, locus YOL012C, strain htz1 0.985 | S. cerevisiae deletion strains, locus YOL147C, strain pex11, hits give low values 0.987 | S. cerevisiae deletion strains, locus YOR001W, strain rrp6, hits give low values 1 | S. cerevisiae deletion strains, locus YOR061W, strain CKA2, hits give low values 1.01 | S. cerevisiae deletion strains, locus YOR069W, strain VPS5, hits give low values 1.01 | S. cerevisiae deletion strains, locus YOR070C, strain gyp1, hits give low values 1.01 | S. cerevisiae deletion strains, locus YOR080W, strain dia2, hits give low values 1.03 | S. cerevisiae deletion strains, locus YOR083W, strain WHI5, hits give low values 1 | S. cerevisiae deletion strains, locus YOR106W, strain vam3, hits give low values 1.04 | S. cerevisiae deletion strains, locus YOR136W, strain idh2, hits give low values 0.987 | S. cerevisiae deletion strains, locus YOR144C, strain elg1, hits give low values 0.988 | S. cerevisiae deletion strains, locus YOR184W, strain ser1, hits give low values 0.99 | S. cerevisiae deletion strains, locus YOR231W, strain MKK1, hits give low values 0.99 | S. cerevisiae deletion strains, locus YOR265W, strain rbl2, hits give low values 1.01 | S. cerevisiae deletion strains, locus YOR270C, strain vph1, hits give low values 1.07 | S. cerevisiae deletion strains, locus YOR290C, strain snf2, hits give low values 1.07 | S. cerevisiae deletion strains, locus YOR316C, strain cot1, hits give low values 0.99 | S. cerevisiae deletion strains, locus YPL051W, strain arl3, hits give low values 1 | S. cerevisiae deletion strains, locus YPL078C, strain atp4, hits give low values 1.01 | S. cerevisiae deletion strains, locus YPL106C, strain sse1, hits give low values 1.03 | S. cerevisiae deletion strains, locus YPL240C, strain hsp82, hits give low values 1.02 | S. cerevisiae deletion strains, locus YPL256C, strain CLN2, hits give low values 0.966 | S. cerevisiae deletion strains, locus YPR119W, strain clb2, hits give low values 0.982 | S. cerevisiae deletion strains, locus YPR141C, strain kar3, hits give low values 0.976 | S. cerevisiae deletion strains, locus YPR163C, strain tif3, hits give low values 0.989 | S. cerevisiae deletion strains, locus YPR167C, strain met16, hits give low values 0.991 | S. cerevisiae deletion strains, strain wtn01, hits give low values 1.01 | S. cerevisiae strains, strain wild type, hits give low values 1.01
